# Laboratory results from the supplement of paper PMC6555819.
# Legend:
# Test in all cases: PBM binding z-score (relative to random genomic background probes); higher = stronger binding; sequences stand for … in GC…GCGATTGACAGCGTAGAATGAAGG
# [1] = tested on: FXR:RXRa (NR concentration 270 nM, RXRa partner concentration 90 nM)
# Summary of the method: (§1)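 The probes on custom Agilent 4×180K protein-binding microarrays were double-stranded, with 34-nt variable regions bearing direct-repeat seeds, single-nucleotide variants, half-site ablations and random human genomic background sequences. Incubation lasted 1 h with ligand-free nuclear receptor dimers in PBS pH 7.4, 2% milk, 0.02% Triton X-100, 1 mM DTT, 0.2 mg/mL BSA and 0.4 mg/ml salmon testes DNA. Antibodies against each partner (one per run) detected bound dimers, and fluorescence scans were regression-normalized. Binding z-scores take the random background probes as reference.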
# [2] = tested on: LXRa:RXRa (NR concentration 270 nM, RXRa partner concentration 90 nM)
# Summary of the method: as §1
# [3] = tested on: LXRa homodimer (NR concentration 270 nM)
# Summary of the method: as §1
# [4] = tested on: LXRb:RXRa (NR concentration 270 nM, RXRa partner concentration 90 nM)
# Summary of the method: as §1
# [5] = tested on: LXRb homodimer (NR concentration 270 nM)
# Summary of the method: as §1
# [6] = tested on: PPARa:RXRa (NR concentration 270 nM, RXRa partner concentration 90 nM)
# Summary of the method: as §1
# [7] = tested on: PPARg:RXRa (NR concentration 180 nM, RXRa partner concentration 90 nM)
# Summary of the method: as §1
# [8] = tested on: PPARg:RXRa 270nM:90nM, anti-RXR (NR concentration 270 nM, RXRa partner concentration 90 nM)
# Summary of the method: as §1
# [9] = tested on: PPARg:RXRa 30nM:10nM, anti-RXR (NR concentration 30 nM, RXRa partner concentration 10 nM)
# Summary of the method: as §1
# [10] = tested on: PPARg:RXRa 90nM:30nM, anti-RXR (NR concentration 90 nM, RXRa partner concentration 30 nM)
# Summary of the method: as §1
# [11] = tested on: PPARg:RXRa DBDmut IVT, anti-RXR (DBD mutation: RXRa K156A/R161A, NR concentration 270 nM, RXRa partner concentration 90 nM)
# Summary of the method: as §1
# [12] = tested on: PPARg:RXRa IVT, anti-PPARg (NR concentration 270 nM, RXRa partner concentration 90 nM)
# Summary of the method: as §1
# [13] = tested on: PPARg DBDmut:RXRa IVT, anti-PPARg (DBD mutation: PPARg1 K132A/R137A, NR concentration 270 nM, RXRa partner concentration 90 nM)
# Summary of the method: as §1
# [14] = tested on: PPARg DBDmut IVT, anti-PPARg (DBD mutation: PPARg1 K132A/R137A, NR concentration 270 nM)
# Summary of the method: as §1
# [15] = tested on: PPARg homodimer (NR concentration 180 nM)
# Summary of the method: as §1
# [16] = tested on: PXR:RXRa (NR concentration 270 nM, RXRa partner concentration 90 nM)
# Summary of the method: as §1
# [17] = tested on: PXR homodimer (NR concentration 270 nM)
# Summary of the method: as §1
# [18] = tested on: RARa:RXR (NR concentration 270 nM, RXRa partner concentration 90 nM)
# Summary of the method: as §1
# [19] = tested on: RARa homodimer (NR concentration 270 nM)
# Summary of the method: as §1
# [20] = tested on: RARb:RXRa (NR concentration 270 nM, RXRa partner concentration 90 nM)
# Summary of the method: as §1
Sequence,PBM binding z-score [1],PBM binding z-score [2],PBM binding z-score [3],PBM binding z-score [4],PBM binding z-score [5],PBM binding z-score [6],PBM binding z-score [7],PBM binding z-score [8],PBM binding z-score [9],PBM binding z-score [10],PBM binding z-score [11],PBM binding z-score [12],PBM binding z-score [13],PBM binding z-score [14],PBM binding z-score [15],PBM binding z-score [16],PBM binding z-score [17],PBM binding z-score [18],PBM binding z-score [19],PBM binding z-score [20]
ATATGTAGGTTACATCCGGGTCATTAAGGCTATG,2.39,4.11,1.5,3.09,0.566,4.35,6.02,5.08,2.66,4.28,7.73,7.28,1.96,2.14,1.78,3.52,4.13,3.18,0.456,2.36
ACTAGCAGGCCAAGTATGGGTCACTCAAACAAAG,0.0234,0.143,-0.148,0.932,-0.854,1.74,0.661,0.755,-0.094,0.375,1.16,1.82,-0.278,-0.249,0.52,0.911,-0.49,1.85,-0.747,1.58
TCGAGTTGGTCAAAGGTCACACACTCGAAATGCG,5.98,5.57,3.08,5.33,0.74,6.37,10.4,9.4,8.64,11.3,1.75,5.88,1.98,1.49,8.37,6.29,1.41,7.61,4,4.9
GCTTACGGGTCAAAGGTTATAGGATGAATAGAAT,7.58,5.53,0.854,5.77,0.455,6.89,11.4,9.24,10,10.9,4.59,5.81,2.01,1.61,3.34,6.34,0.559,8.36,1.33,4.59
TGAATGAGATTAAAGATCAGGGAACGTGGCGTCG,-0.229,-0.065,-0.329,-0.322,-0.389,0.409,1.02,2.19,1.3,1.91,-0.695,-0.415,-1.12,-0.126,-0.076,-0.42,-0.498,-0.467,0.0825,-0.19
AGAATGAGGTTATACGAAGATCAGGGAAGAAAGT,2.26,1.67,-0.199,1.54,-0.139,3.25,1.68,1.8,0.749,1.51,2.26,2.05,0.807,0.512,0.484,1.04,0.292,1.61,0.714,1.3
TCTGCTAGGTCAACGATGGACAGCTAATCTGCTA,3.08,2.24,-0.31,1.28,-0.137,3.07,2.78,3.12,2.13,2.56,3.88,4.29,1.56,0.358,1.08,1.32,-0.751,2.01,-0.131,3.97
TCATATAGATAAATGCTAGGTGAAAGTCCGATCT,0.784,0.813,0.103,0.591,-0.152,0.912,0.876,2.09,3.93,3.03,2.73,0.677,0.125,0.81,0.438,0.417,0.256,0.494,1.19,0.184
TCTATTAGTTGATTAAGGCAACCGAAACAGCGGA,0.785,0.541,0.0619,0.645,0.994,0.614,0.172,2.06,3.75,2.99,2.31,0.341,1.4,0.689,0.977,0.454,0.378,0.873,1.34,0.0773
GCGTCTGGGGCAAAGCAGGTTACCATAAGGTTGG,0.56,0.162,-0.429,0.26,-0.82,1.26,0.532,0.46,-0.355,0.0417,3.3,2.33,-0.833,-1.14,0.154,0.372,-0.589,0.843,-1.37,1.17
CGTCCAAGGTCATAGGAGGTCAGTGACGACAGAT,7.82,7.6,4.84,6.12,0.978,6.02,5.6,5.9,2.05,4.62,3.6,4.57,0.237,0.133,5.09,6.69,4.69,6.08,2.29,5.44
CCTTACGGGTCACTCCAGGTTATAGAATCGGAGT,5.18,7.67,1.89,5.43,0.287,4.4,3.31,3.8,1.18,2.56,2.67,3.47,1.31,0.0238,1.95,5.29,0.455,4.11,0.74,3.68
CGAACGAGGGCACGAGTTGATAGCAAATGCCGAT,0.992,0.567,-0.547,0.453,-0.624,2.28,2.4,1.99,0.448,1.44,3.89,3.93,0.0277,-0.0688,-0.0293,0.738,0.271,1.12,-0.123,2.6
TGTTGTAGATCAACAGGAGGTTAAGAAAGATCGA,0.0129,0.966,0.018,0.701,-0.0946,0.963,-0.033,0.456,0.304,0.492,-0.279,0.51,0.32,0.601,0.107,0.714,-0.0905,0.912,-0.122,0.386
TGTATTAGTTGAAGGGCAACCGACGAGTCCGTTT,0.551,0.588,0.228,0.491,0.587,0.462,0.102,0.95,0.864,0.871,0.404,0.87,0.403,1.05,1.27,0.63,0.962,0.3,0.995,1.5
CCTACTGGGCCATCTGGTCATTGATATCAACGTT,-0.161,-0.364,-0.126,-0.0941,-0.192,0.878,1.09,2.19,0.303,1.69,3.95,4.15,0.821,0.613,0.5,-0.397,-0.43,-0.692,0.0969,0.606
GCTGCTAGGTCAACTGATGGTCAGCCAAAGCTCG,3.81,3.1,0.159,2.08,0.187,3.65,2.88,2.91,0.226,1.68,4.84,3.92,0.564,-0.45,1.57,1.39,-0.698,2.93,-0.0572,4.27
TCATATAGGTAGAGGTGAAAGTCGAACGATATGA,0.743,0.996,-0.23,0.833,-0.246,2.43,1.96,3.02,3.6,3.28,2.29,2.16,2,0.275,0.614,0.78,0.269,1.22,0.173,1.31
CCTCGGAGGACAGAAGGTCAGAGCTGTCCGCTTT,1.38,1.63,-0.0944,1.03,-0.587,1.84,-0.203,0.708,-0.69,-0.00592,0.195,-0.199,-1.36,-1.28,1.06,1.35,-0.13,1.93,0.441,2.89
TCTAGCAGGCCTGAGGGTCACTCAAGAGGTACGG,1.03,1.18,-0.547,1.32,-1.24,2.38,0.588,1.57,1.62,1.44,0.475,-0.212,-2.08,-1.13,0.706,1.92,-0.465,2.85,-0.571,2.12
ATACCAAGGTGATCGTTAGGTCGTTGATACTAAC,1.05,0.551,0.24,0.374,-0.0967,0.452,0.242,0.192,-0.144,-0.131,0.451,1.04,0.332,1.27,0.52,0.494,0.467,1.25,0.0968,0.816
ATCGAAAGGTCGAGGTGAGTGTAGAGAAAGGGAA,4.53,3.52,0.118,2.74,0.572,4.69,3.13,3.76,1.42,2.6,0.382,2.47,0.918,-0.292,2.56,3.28,0.73,3.41,1.1,3.97
TCATATAGGTAACAGGTGAAAGTCGGTGTGGTAA,0.983,1,0.422,1.24,0.411,3.53,5.3,6.22,6.28,6.73,5.02,4.81,0.985,1.02,1.4,0.896,0.535,0.876,1.18,1
AGTCAACGTTCACTAGGTAACGTAAGATTCAGCT,-0.243,-0.0638,-0.401,-0.00739,0.00206,0.525,0.874,0.511,0.121,0.475,2.07,2.83,0.496,0.783,-0.0596,-0.163,-0.41,-0.184,-0.305,0.64
CCAGACAGGTGAGAGGTAACTCAGTCTGGTACGC,-0.0103,0.206,-0.48,0.237,-0.589,1.97,2.93,4.15,1.95,3.82,1.59,1.87,-0.562,-0.501,0.989,-0.00466,-0.224,0.194,0.0236,0.78
TCATATATGTAATACAGGTGAAAGTCGGCATCTA,0.656,0.799,0.168,0.857,0.395,2.14,2.09,3.12,3.65,3.4,2.42,2.27,1.39,1.75,0.745,0.801,0.494,1.41,0.947,0.42
